Experimental data taken from the supplement of paper PMC8371130.
Where a name gives a salt, the structure may show the parent alone.

Tested on: HL-1
Experiment: relative cell viability (CellTiter-Glo) vs DMSO control (% of DMSO control); higher = more viable cells
Procedure, shortened: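 HL-1 mouse atrial cardiomyocytes were seeded into 384-well plates at 1000 cells per well along with compounds at 40, 200, 1000 or 5000 nM in 0.01% DMSO. After one day, the cells were moved to a hypoxic workstation (1% O2) for 48 h and then reoxygenated for 24 h in a normal incubator, while others remained in normoxia for the same period. Cell viability was measured by CellTiter-Glo luminescence and normalised to vehicle-treated control cells.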

[1] = oxygen condition: hypoxia 48 h (1% O2) + reoxygenation 24 h, 40 nM
[2] = oxygen condition: hypoxia 48 h (1% O2) + reoxygenation 24 h, 200 nM
[3] = oxygen condition: hypoxia 48 h (1% O2) + reoxygenation 24 h, 1000 nM
[4] = oxygen condition: hypoxia 48 h (1% O2) + reoxygenation 24 h, 5000 nM
[5] = oxygen condition: normoxia 72 h, 40 nM
[6] = oxygen condition: normoxia 72 h, 200 nM
[7] = oxygen condition: normoxia 72 h, 1000 nM
[8] = oxygen condition: normoxia 72 h, 5000 nM

Row | Structure (SMILES) | relative cell viability [1] | relative cell viability [2] | relative cell viability [3] | relative cell viability [4] | relative cell viability [5] | relative cell viability [6] | relative cell viability [7] | relative cell viability [8]
1 | O=C(O)C[C@H](O)C[C@H](O)/C=C/c1c(C2CC2)nc2ccccc2c1-c1ccc(F)cc1 [Pitavastatin calcium] | 109 | 109 | 85.5 | 7.03 | 117 | 109 | 88.9 | 4.53
2 | COc1ccc(CC(C)NCC(O)c2ccc(O)c(NC=O)c2)cc1 (configuration not stated) [Formoterol hemifumarate] | 100 | 98.7 | 102 | 111 | 104 | 106 | 98.9 | 106
3 | COc1cc2c(cc1OC)C(=O)C(CC1CCN(Cc3ccccc3)CC1)C2 (configuration not stated) [Donepezil HCl] | 106 | 106 | 110 | 106 | 95.9 | 102 | 103 | 107
4 | O=C1Cc2cc(CCN3CCN(c4nsc5ccccc45)CC3)c(Cl)cc2N1 [Ziprasidone hydrochloride] | 105 | 101 | 106 | 102 | 107 | 98.2 | 104 | 98.4
5 | Oc1ncnc2[nH]ncc12 [Allopurinol] | 114 | 108 | 106 | 109 | 105 | 103 | 106 | 110
6 | Cc1cccc(N(C)C(=S)Oc2ccc3ccccc3c2)c1 [Tolnaftate] | 91.4 | 102 | 100 | 105 | 102 | 101 | 105 | 103
7 | CCCC(CCC)C(=O)O [Valproic acid sodium salt] | 106 | 117 | 113 | 111 | 104 | 111 | 123 | 111
8 | CCCCCOC(=O)Nc1nc(=O)n([C@@H]2O[C@H](C)[C@@H](O)[C@H]2O)cc1F [Capecitabine] | 104 | 94.1 | 106 | 119 | 105 | 113 | 119 | 129
9 | CCc1c2c(nc3ccc(OC(=O)N4CCC(N5CCCCC5)CC4)cc13)-c1cc3c(c(=O)n1C2)COC(=O)[C@]3(O)CC [Irinotecan HCl Trihydrate] | 89 | 95.6 | 64.6 | 40.2 | 99 | 83.5 | 62.5 | 40.2
10 | Nc1ccn([C@@H]2O[C@H](CO)[C@@H](O)[C@H]2O)c(=O)n1 [Cytidine] | 101 | 101 | 105 | 106 | 106 | 107 | 101 | 106
11 | COc1ccccc1OCCNCC(O)COc1cccc2[nH]c3ccccc3c12 (configuration not stated) [Carvedilol] | 93.5 | 110 | 107 | 108 | 104 | 105 | 107 | 107
12 | CS(=O)(=O)OCCCCOS(C)(=O)=O [Busulfan] | 108 | 102 | 103 | 107 | 104 | 103 | 97.4 | 120
13 | CC1CCc2cc(F)cc3c(=O)c(C(=O)O)cn1c23 (configuration not stated) [Flumequine] | 104 | 98.4 | 117 | 108 | 106 | 120 | 104 | 98.2
14 | O=C(NC[C@H]1CN(c2ccc(N3CCOCC3=O)cc2)C(=O)O1)c1ccc(Cl)s1 [Rivaroxaban] | 91.5 | 106 | 99.8 | 112 | 99 | 90.8 | 103 | 92.1
15 | N[C@@H](CSCCCO)C(=O)O [Fudosteine] | 105 | 105 | 109 | 111 | 106 | 109 | 104 | 115
16 | Cc1c(OCC(F)(F)F)ccnc1C[S@@+]([O-])c1nc2ccccc2[nH]1 [Dexlansoprazole] | 105 | 101 | 107 | 105 | 101 | 97.7 | 104 | 91.9
17 | COc1cc2nccc(Oc3ccc(NC(=O)C4(C(=O)Nc5ccc(F)cc5)CC4)cc3)c2cc1OC | 109 | 112 | 111 | 115 | 112 | 110 | 107 | 120
18 | CCc1ccc(CCOc2ccc(CC3SC(=O)NC3=O)cc2)nc1 (configuration not stated) [Pioglitazone hydrochloride] | 106 | 97.2 | 103 | 106 | 94.5 | 97.9 | 101 | 103
19 | O=C(CCNNC(=O)c1ccncc1)NCc1ccccc1 [Nialamide] | 107 | 109 | 108 | 113 | 96.2 | 105 | 104 | 138
20 | COc1ccc(CN(CCN(C)C)c2ccccn2)cc1 [Pyrilamine Maleate] | 102 | 99.1 | 101 | 112 | 99.5 | 106 | 99.9 | 124
21 | CN(C)C(=N)NC(=N)N [Metformin hydrochloride] | 98.4 | 104 | 105 | 109 | 105 | 96.6 | 104 | 109
22 | CCCCc1nc(Cl)c(CO)n1Cc1ccc(-c2ccccc2-c2nnn[nH]2)cc1 [Losartan potassium] | 111 | 107 | 114 | 108 | 103 | 108 | 108 | 110

Row | Structure (SMILES) | relative cell viability [1] | relative cell viability [2] | relative cell viability [3] | relative cell viability [4] | relative cell viability [5] | relative cell viability [6] | relative cell viability [7] | relative cell viability [8]
23 | CC1=C(CC(=O)O)c2cc(F)ccc2/C1=C\c1ccc([S+](C)[O-])cc1 (configuration not stated) [Sulindac] | 104 | 105 | 106 | 61.2 | 103 | 101 | 108 | 113
24 | CCCNCC(O)COc1ccccc1C(=O)CCc1ccccc1 (configuration not stated) [Propafenone] | 97.1 | 105 | 108 | 105 | 107 | 102 | 110 | 103
25 | Cc1ccc(Nc2nccc(N(C)c3ccc4c(C)n(C)nc4c3)n2)cc1S(N)(=O)=O [Pazopanib] | 104 | 108 | 102 | 116 | 92.7 | 102 | 110 | 110
26 | N[C@@H](Cc1ccc(O)c(O)c1)C(=O)O [Levodopa] | 110 | 109 | 107 | 110 | 104 | 101 | 108 | 104
27 | CC[C@@]1(O)C(=O)OCc2c1cc1n(c2=O)Cc2cc3c(CN(C)C)c(O)ccc3nc2-1 [Topotecan HCl] | 58.6 | 37.4 | 19.8 | 9.1 | 52.3 | 30.9 | 15.1 | 6.41
28 | C=C1/C(=C\C=C2/CCC[C@]3(C)[C@@H]([C@H](C)CCCC(C)C)CC[C@@H]23)C[C@@H](O)C[C@@H]1O [Alfacalcidol] | 109 | 104 | 118 | 106 | 108 | 104 | 88.5 | 106
29 | CCOC(=O)C1=C[C@@H](OC(CC)CC)[C@H](NC(C)=O)[C@@H](N)C1 [Oseltamivir phosphate] | 94.9 | 99.4 | 99.5 | 111 | 103 | 101 | 105 | 111
30 | COCCCC/C(=N\OCCN)c1ccc(C(F)(F)F)cc1 [Fluvoxamine maleate] | 101 | 109 | 94.9 | 94.7 | 109 | 98.3 | 106 | 95.2
31 | N#Cc1ccc(C(c2ccc(C#N)cc2)n2cncn2)cc1 [Letrozole] | 103 | 105 | 109 | 104 | 107 | 110 | 105 | 110
32 | Cc1cccc(C)c1NC(=O)C1CCCCN1C (configuration not stated) [Mepivacaine HCl] | 102 | 99.8 | 121 | 105 | 102 | 110 | 111 | 111
33 | CCN[C@H]1C[C@H](C)S(=O)(=O)c2sc(S(N)(=O)=O)cc21 [Dorzolamide HCL] | 111 | 105 | 104 | 111 | 117 | 106 | 107 | 121
34 | COc1cc(C(C)=O)ccc1OCCCN1CCC(c2noc3cc(F)ccc23)CC1 [Iloperidone] | 108 | 104 | 107 | 107 | 99.6 | 109 | 119 | 109
35 | COc1ccccc1OCC(O)CN1CCN(CC(=O)Nc2c(C)cccc2C)CC1 (configuration not stated) [Ranolazine] | 85 | 102 | 98 | 112 | 105 | 102 | 107 | 118
36 | NC(=O)c1cn(Cc2c(F)cccc2F)nn1 [Rufinamide] | 103 | 106 | 109 | 112 | 106 | 106 | 111 | 112
37 | CC(C)OC(=O)C(C)(C)Oc1ccc(C(=O)c2ccc(Cl)cc2)cc1 [Fenofibrate] | 103 | 105 | 108 | 110 | 103 | 97.9 | 97.5 | 112
38 | CN1CCN(C2=Nc3cc(Cl)ccc3Nc3ccccc32)CC1 [Clozapine] | 105 | 104 | 105 | 99.9 | 96 | 108 | 113 | 102
39 | CC(C)NC[C@H](O)COc1ccc(CCOCC2CC2)cc1 [Levobetaxolol HCl] | 110 | 102 | 107 | 115 | 105 | 106 | 108 | 115
40 | NC(=O)NO [Hydroxyurea] | 101 | 109 | 109 | 108 | 108 | 103 | 109 | 110
41 | NCCC(O)(P(=O)(O)O)P(=O)(O)O [Pamidronate Disodium] | 98.6 | 106 | 107 | 76.5 | 107 | 99.9 | 108 | 105
42 | CN(CCOc1ccc(CC2SC(=O)NC2=O)cc1)c1ccccn1 (configuration not stated) [Rosiglitazone HCl] | 107 | 93.8 | 101 | 109 | 100 | 93.8 | 104 | 107
43 | CC12CC3CC(C)(C1)CC(N)(C3)C2 [Memantine HCl] | 105 | 105 | 101 | 106 | 94.5 | 101 | 108 | 93.4
44 | CN1CCN(CCCN2c3ccccc3Sc3ccc(C(F)(F)F)cc32)CC1 [Trifluoperazine 2HCl] | 102 | 103 | 105 | 114 | 107 | 106 | 103 | 112
